Gli-Sufu antag: blocks Gli-Sufu signaling in a luciferase reporter; Sufu-KO-LIGHT fibroblasts, Gli luciferase reporter luminescence; inhibition, % at 5 µM; hit rate 0.74% among 340,000;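 active means inhibition above about 55%, limit read from the data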
COUP-TFII inh: blocks human COUP-TFII nuclear receptor. P24468. HEK293T NGFI-A luciferase reporter, luminescence. inhibition, % at 8.6 µM. hit rate 0.7% among 370,000. AID 686940;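 active means inhibition above a per-plate cutoff, mean inhibition of test wells between control levels plus 3 SD, cut at about 38% in these data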;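 further: cells cotransfected with COUP-TFII expression vector driving the NGFI-A reporter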
LRH-1 inv ag: suppresses constitutive activity of human LRH-1; AID 602396; inhibition, % at 3.6 µM; O00482; hit rate 0.13% among 360,000; HEK293T StAR-luciferase reporter, LRH-1 transfected, 24 h;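 active means inhibition above the mean inhibition of all tested compounds plus 3 SD, cut at about 73% in these data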
NCOA2 inhibitor: human SRC2 (NCOA2) inhibition. Q15596. HEK293 GAL4-SRC2 luciferase reporter, luminescence. inhibition, % at 9 µM. hit rate 0.17% among 370,000. AID 651957;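 active means inhibition above the mean inhibition of all tested compounds plus 3 SD, set per campaign, cut at about 52% in these data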
Target sequence (Q15596 whole entry, looked up, the tested form may be a part): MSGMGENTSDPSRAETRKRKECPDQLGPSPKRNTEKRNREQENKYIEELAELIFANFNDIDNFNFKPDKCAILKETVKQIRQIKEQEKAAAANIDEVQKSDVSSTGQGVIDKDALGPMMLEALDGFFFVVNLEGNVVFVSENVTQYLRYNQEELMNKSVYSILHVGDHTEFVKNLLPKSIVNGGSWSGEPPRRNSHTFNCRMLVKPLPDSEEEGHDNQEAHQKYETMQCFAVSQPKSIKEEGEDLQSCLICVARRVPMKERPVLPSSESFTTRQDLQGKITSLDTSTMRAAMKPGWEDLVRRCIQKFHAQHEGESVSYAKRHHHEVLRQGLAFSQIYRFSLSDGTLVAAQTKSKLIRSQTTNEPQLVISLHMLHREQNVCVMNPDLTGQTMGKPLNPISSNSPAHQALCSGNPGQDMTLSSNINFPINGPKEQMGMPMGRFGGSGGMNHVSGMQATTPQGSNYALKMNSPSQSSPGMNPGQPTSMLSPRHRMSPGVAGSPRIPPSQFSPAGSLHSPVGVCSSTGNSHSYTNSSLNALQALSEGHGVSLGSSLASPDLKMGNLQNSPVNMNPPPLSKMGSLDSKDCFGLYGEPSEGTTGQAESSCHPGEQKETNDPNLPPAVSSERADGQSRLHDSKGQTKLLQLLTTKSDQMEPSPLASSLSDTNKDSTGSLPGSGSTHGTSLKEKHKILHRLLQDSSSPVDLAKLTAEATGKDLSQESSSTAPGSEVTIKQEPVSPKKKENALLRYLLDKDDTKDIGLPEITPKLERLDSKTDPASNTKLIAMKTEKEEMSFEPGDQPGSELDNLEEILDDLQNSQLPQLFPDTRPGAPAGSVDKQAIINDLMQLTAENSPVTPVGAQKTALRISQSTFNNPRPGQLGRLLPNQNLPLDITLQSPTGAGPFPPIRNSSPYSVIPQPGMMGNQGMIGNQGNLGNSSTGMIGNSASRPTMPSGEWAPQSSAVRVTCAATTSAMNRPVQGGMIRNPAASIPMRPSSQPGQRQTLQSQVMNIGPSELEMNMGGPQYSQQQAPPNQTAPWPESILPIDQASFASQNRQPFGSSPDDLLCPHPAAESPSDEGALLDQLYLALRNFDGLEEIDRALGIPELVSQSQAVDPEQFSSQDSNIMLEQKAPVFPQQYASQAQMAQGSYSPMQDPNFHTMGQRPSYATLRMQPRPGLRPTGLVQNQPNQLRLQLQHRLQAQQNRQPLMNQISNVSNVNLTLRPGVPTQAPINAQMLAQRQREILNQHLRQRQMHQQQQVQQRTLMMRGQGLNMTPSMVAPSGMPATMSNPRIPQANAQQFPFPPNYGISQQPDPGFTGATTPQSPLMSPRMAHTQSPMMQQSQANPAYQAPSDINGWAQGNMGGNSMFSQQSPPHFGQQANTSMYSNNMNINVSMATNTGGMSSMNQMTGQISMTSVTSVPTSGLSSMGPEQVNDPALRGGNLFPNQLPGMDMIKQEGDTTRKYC
SRC1 inh: inhibits human SRC1 coactivator; inhibition, % at 3.6 µM; hit rate 0.12% among 360,000; HEK293 GAL4-SRC1 luciferase reporter, luminescence; Q15788;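 active means inhibition above the campaign mean plus 3 SD, with each screening campaign given its own cutoff, cut at about 60% in these data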
SRC3 inh: inhibits human SRC3 coactivator; AID 588352; hit rate 0.17% among 360,000; HEK293 GAL4-SRC3 luciferase reporter, luminescence; inhibition, % at 3.6 µM;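 active means inhibition above a per-campaign cutoff, the mean of all compounds plus 3 SD, cut at about 60% in these data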;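 further: higher means less SRC3-driven luciferase light from the GAL4 reporter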
VP16 Luc counter: VP16 inhibition counter-screen for COUP-TFII; shares compounds with COUP-TFII inh; HEK293 Gal4-VP16 luciferase reporter, luminescence; inhibition, % at 8.5 µM; hit rate 25% among 2,500; AID 687007; in the data active means inhibition above about 13%
COUP-TFII conf: COUP-TFII (NR2F2) inhibition, confirmation assay. inhibition, % at 8.5 µM. HEK293 NGFI-A luciferase reporter, luminescence. shares compounds with COUP-TFII inh. hit rate 45% among 2,500. AID 687008;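 active means mean inhibition over three repeats above a set limit taken from the earlier primary screen, cut at about 38% in these data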
Of the large screens only hits and unclear results are named; the others gave an inactive call (follow-up assays come after a bar, where shown). This is a sample that favours compounds with a hit; in the whole collection about 1.3% have one here.

O=C(Nc1ccc(OC(=O)N2CCCCC2)cc1)N1CCOCC1	COUP-TFII inh 78, NCOA2 inhibitor 84 | VP16 Luc counter 29 | COUP-TFII conf inactive
COP(=O)(OC)C(C)NC(=O)OCc1ccccc1 (centres undefined)	none (no result: Gli-Sufu antag, LRH-1 inv ag, NCOA2 inhibitor, SRC1 inh, SRC3 inh)
C[C@]12CCC3C(CC[C@@H]4[C@H]5O[C@H]5CC[C@]34C)C1CC[C@@H]2O (some centres undefined)	none
COc1ccc(-c2cc(-c3ccccc3)[n+](C)c(-c3ccccc3)c2)cc1	COUP-TFII inh 46, LRH-1 inv ag 74, SRC3 inh 70 | VP16 Luc counter 16 | COUP-TFII conf 53
COc1ccc(-[n+]2c(-c3ccccc3)cc(-c3ccc(C)cc3)cc2-c2ccccc2)cc1	Gli-Sufu antag 91.3, COUP-TFII inh 76.9, LRH-1 inv ag 86.2, SRC1 inh 66.1, SRC3 inh 78.5
COc1ccc(CC2=NCCc3cc(OC)c(OC)cc32)cc1OC	none (no result: Gli-Sufu antag)
Cc1ccc(Cn2nc(C(=O)Nc3ccc(Br)cc3)cc2C)cc1	COUP-TFII inh 53 | VP16 Luc counter inactive | COUP-TFII conf inactive
O=C(Nc1ccccc1)N1CCC2(CC1)OCCO2	none
COC(=O)C1=C(c2ccc(-c3ccccc3)c(F)c2)C[C@@H]2CC[C@H]1N2C(=O)N1CCOCC1	COUP-TFII inh 71 | VP16 Luc counter inactive | COUP-TFII conf inactive
CC1CC(C)(O)CC(C(O)CC2CC(=O)NC(=O)C2)C1=O (centres undefined)	Gli-Sufu antag 84, COUP-TFII inh 87, LRH-1 inv ag 98, NCOA2 inhibitor 72, SRC1 inh 94, SRC3 inh 93 | VP16 Luc counter inactive | COUP-TFII conf 75
COC1=C[C@@H]2C3=C([C@@H]2C1=O)[C@@H](NC(C)=O)CCc1cc(OC)c(OC)c(OC)c13	none
C=Cc1cc(OC)c2c(c1)c(=O)oc1c2cc(OC)c2c(O)ccc(C3OC(C)C(O)C(C)(O)C3O)c21 (centres undefined)	COUP-TFII inh 59, NCOA2 inhibitor 66 | VP16 Luc counter 24 | COUP-TFII conf inactive
C/C(=N\N=C(N)N)c1ccccc1	none
C=C1[C@@H](C)C2[C@H](Cc3ccccc3)NC(=O)[C@]23[C@H](OC(C)=O)/C=C/[C@@](C)(O)C(=O)[C@@H](C)C/C=C/[C@H]3[C@@H]1O (some centres undefined)	none (no result: Gli-Sufu antag, LRH-1 inv ag, SRC1 inh, SRC3 inh)
CC(=O)O[C@H]1C[C@@H]2OC3C=C(C)CCC3(C)[C@@]1(C)[C@@]21CO1 (some centres undefined)	Gli-Sufu antag 66, COUP-TFII inh 77, LRH-1 inv ag 97, NCOA2 inhibitor 69, SRC1 inh 94, SRC3 inh 92 | VP16 Luc counter 16 | COUP-TFII conf 72
O=C1C(=O)c2ccccc2-c2ccccc21	COUP-TFII inh 109, LRH-1 inv ag 103, NCOA2 inhibitor 95, SRC1 inh 95, SRC3 inh 95 | VP16 Luc counter 96 | COUP-TFII conf 110
CC1=CC2OC3CC4OC(=O)C=CC=CC(C(C)O)OCC(O)C5(C)OC5C(=O)OCC2(CC1O)C4(C)C31CO1 (centres undefined)	Gli-Sufu antag 88, COUP-TFII inh 92, LRH-1 inv ag 98, NCOA2 inhibitor 65, SRC1 inh 96, SRC3 inh 93 | VP16 Luc counter 19 | COUP-TFII conf 89
CCOC(=O)[C@]12Cc3ccc(C)cc3[C@H]1N(C1CCCCC1)C(=O)c1ccccc12	COUP-TFII inh 50 (no result: Gli-Sufu antag, SRC1 inh, SRC3 inh) | VP16 Luc counter 17 | COUP-TFII conf inactive
CC(NC(=O)OC1CC2CCC1(C)C2(C)C)P(=O)(Oc1ccccc1)Oc1ccccc1 (centres undefined)	none (no result: Gli-Sufu antag, LRH-1 inv ag, NCOA2 inhibitor, SRC1 inh, SRC3 inh)
COC(=O)c1ccc(NC(=O)CSc2nc3ccc(N4C(=O)C5C6C=CC(C6)C5C4=O)cc3s2)cc1 (centres undefined)	COUP-TFII inh 64 | VP16 Luc counter inactive | COUP-TFII conf inactive

Screening results from PubChem BioAssay.
